According to the supplement of paper PMC6992640:
Where a name gives a salt, the structure may show the parent alone.

Legend:
Test in all cases: cell viability of combination (% of vehicle); higher = less cytotoxic
Conditions in all cases: 1 µM; 72 h; partner dose: 10 nM
[1] = tested on: HCI01 (cells of a triple-negative basal-like breast cancer xenograft)
Method: (§1)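 PDX cells were treated for 72 h with each drug at 1 µM plus afatinib (10 nM; 1 µM for WHIM30). Luciferase viability is expressed as percent of vehicle.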

[2] = tested on: UCD52 (cells of a triple-negative basal-like breast cancer xenograft)
Method: as §1

[3] = tested on: WHIM2 (cells of a triple-negative basal-like breast cancer xenograft)
Method: as §1

| Structure (SMILES) | cell viability of combination [1] | cell viability of combination [2] | cell viability of combination [3] |
| --- | --- | --- | --- |
| CN1CCCC1CCOC(C)(c1ccccc1)c1ccc(Cl)cc1.O=C(O)C=CC(=O)O (stereo unspecified) [Clemastine Fumarate] + CN(C)C/C=C/C(=O)Nc1cc2c(Nc3ccc(F)c(Cl)c3)ncnc2cc1O[C@H]1CCOC1 [Afatinib] | 54.6 | 65.2 | 54 |
| COc1cccc2c1C(=O)c1c(O)c3c(c(O)c1C2=O)C[C@@](O)(C(C)=O)C[C@@H]3O[C@H]1C[C@H](N)[C@H](O)[C@H](C)O1.Cl [Daunorubicin HCl] + CN(C)C/C=C/C(=O)Nc1cc2c(Nc3ccc(F)c(Cl)c3)ncnc2cc1O[C@H]1CCOC1 [Afatinib] | 70.7 | 20.8 | 9.65 |
| Cc1c(-c2ccc(O)cc2)n(Cc2ccc(OCCN3CCCCCC3)cc2)c2ccc(O)cc12.Cl [Bazedoxifene HCl] + CN(C)C/C=C/C(=O)Nc1cc2c(Nc3ccc(F)c(Cl)c3)ncnc2cc1O[C@H]1CCOC1 [Afatinib] | 64.6 | 69.7 | 49.7 |
| Cc1cc(-n2c(=O)[nH]c(=O)n(C)c2=O)ccc1Oc1ccc(SC(F)(F)F)cc1 [Toltrazuril] + CN(C)C/C=C/C(=O)Nc1cc2c(Nc3ccc(F)c(Cl)c3)ncnc2cc1O[C@H]1CCOC1 [Afatinib] | 58.1 | 76.1 | 48.4 |
| COc1nc2ccc(Br)cc2cc1[C@@H](c1ccccc1)[C@@](O)(CCN(C)C)c1cccc2ccccc12 [Bedaquiline fumarate] + CN(C)C/C=C/C(=O)Nc1cc2c(Nc3ccc(F)c(Cl)c3)ncnc2cc1O[C@H]1CCOC1 [Afatinib] | 52.9 | 91.2 | 49 |
| CNC(=O)c1cc(Oc2ccc(NC(=O)Nc3ccc(Cl)c(C(F)(F)F)c3)cc2)ccn1 [Sorafenib] + CN(C)C/C=C/C(=O)Nc1cc2c(Nc3ccc(F)c(Cl)c3)ncnc2cc1O[C@H]1CCOC1 [Afatinib] | 49.6 | 52.2 | 48.5 |
| Cl.OC(CNCC(O)C1CCc2cc(F)ccc2O1)C1CCc2cc(F)ccc2O1 (stereo unspecified) [Nebivolol] + CN(C)C/C=C/C(=O)Nc1cc2c(Nc3ccc(F)c(Cl)c3)ncnc2cc1O[C@H]1CCOC1 [Afatinib] | 47.1 | 64.9 | 44.7 |
| CC(C)(C)c1ccc(C(=O)CCCN2CCC(OC(c3ccccc3)c3ccccc3)CC2)cc1 [Ebastine] + CN(C)C/C=C/C(=O)Nc1cc2c(Nc3ccc(F)c(Cl)c3)ncnc2cc1O[C@H]1CCOC1 [Afatinib] | 48.2 | 70.1 | 50.3 |
| CC(CCC(=O)O)C1CCC2C3CCC4CC(O)CCC4(C)C3CCC12C (stereo unspecified) [Lithocholic Acid] + CN(C)C/C=C/C(=O)Nc1cc2c(Nc3ccc(F)c(Cl)c3)ncnc2cc1O[C@H]1CCOC1 [Afatinib] | 45.1 | 52.6 | 40.5 |
| Nc1c(CC(=O)[O-])cccc1C(=O)c1ccccc1.O.[Na+] [Amfenac Sodium Monohydrate] + CN(C)C/C=C/C(=O)Nc1cc2c(Nc3ccc(F)c(Cl)c3)ncnc2cc1O[C@H]1CCOC1 [Afatinib] | 54.7 | 76.3 | 47.6 |
| COC(=O)C1=C(C)NC(C)=C(C(=O)OC2CCCN(Cc3ccccc3)C2)C1c1cccc([N+](=O)[O-])c1.Cl (stereo unspecified) [Benidipine HCl] + CN(C)C/C=C/C(=O)Nc1cc2c(Nc3ccc(F)c(Cl)c3)ncnc2cc1O[C@H]1CCOC1 [Afatinib] | 53.4 | 79.2 | 51.4 |
| CN1CCN(CCOc2cc(OC3CCOCC3)c3c(Nc4c(Cl)ccc5c4OCO5)ncnc3c2)CC1 [Saracatinib (AZD0530)] + CN(C)C/C=C/C(=O)Nc1cc2c(Nc3ccc(F)c(Cl)c3)ncnc2cc1O[C@H]1CCOC1 [Afatinib] | 41.1 | 37.9 | 24.5 |
| CCN(CC)CCNC(=O)c1c(C)[nH]c(C=C2C(=O)Nc3ccc(F)cc32)c1C.O=C(O)CC(O)C(=O)O [Sunitinib malate] + CN(C)C/C=C/C(=O)Nc1cc2c(Nc3ccc(F)c(Cl)c3)ncnc2cc1O[C@H]1CCOC1 [Afatinib] | 42 | 43.6 | 44.2 |
| Cl.Nc1ccn(C2OC(CO)C(O)C2O)c(=O)n1 (stereo unspecified) [Cytarabine hydrochloride] + CN(C)C/C=C/C(=O)Nc1cc2c(Nc3ccc(F)c(Cl)c3)ncnc2cc1O[C@H]1CCOC1 [Afatinib] | 46.6 | 72.2 | 40.3 |
| Br.Cc1ccc(Sc2ccccc2N2CCNCC2)c(C)c1 + CN(C)C/C=C/C(=O)Nc1cc2c(Nc3ccc(F)c(Cl)c3)ncnc2cc1O[C@H]1CCOC1 [Afatinib] | 49.7 |  | 46.7 |
| CCc1oc2ccccc2c1C(=O)c1cc(Br)c(O)c(Br)c1 [Benzbromarone] + CN(C)C/C=C/C(=O)Nc1cc2c(Nc3ccc(F)c(Cl)c3)ncnc2cc1O[C@H]1CCOC1 [Afatinib] | 56.3 | 77.2 | 48 |
| CC[C@H](C)[C@H]1O[C@]2(CC[C@@H]1C)C[C@@H]1C[C@@H](C/C=C(\C)[C@@H](O[C@H]3C[C@H](OC)[C@@H](O[C@H]4C[C@H](OC)[C@@H](O)[C@H](C)O4)[C@H](C)O3)[C@@H](C)/C=C/C=C3\CO[C@@H]4[C@H](O)C(C)=C[C@@H](C(=O)O1)[C@]34O)O2 [Ivermectin] + CN(C)C/C=C/C(=O)Nc1cc2c(Nc3ccc(F)c(Cl)c3)ncnc2cc1O[C@H]1CCOC1 [Afatinib] | 46 | 45.8 | 44.5 |
| CN(C(=O)CN(CCO)CC(=O)N(C)C(C)(C)Cc1ccccc1)C(C)(C)Cc1ccccc1 [Oxethazaine] + CN(C)C/C=C/C(=O)Nc1cc2c(Nc3ccc(F)c(Cl)c3)ncnc2cc1O[C@H]1CCOC1 [Afatinib] | 49.1 | 62.9 | 41.4 |
| Cc1ccc(-n2[nH]c(C)c(NN=C3C=CC=C(c4cccc(C(=O)O)c4)C3=O)c2=O)cc1C [Eltrombopag] + CN(C)C/C=C/C(=O)Nc1cc2c(Nc3ccc(F)c(Cl)c3)ncnc2cc1O[C@H]1CCOC1 [Afatinib] | 52.9 | 77.1 | 48.5 |
| CC(C)(C)c1ccc(C(O)CCCN2CCC(C(O)(c3ccccc3)c3ccccc3)CC2)cc1 (stereo unspecified) [Terfenadine] + CN(C)C/C=C/C(=O)Nc1cc2c(Nc3ccc(F)c(Cl)c3)ncnc2cc1O[C@H]1CCOC1 [Afatinib] | 52.8 | 59.1 | 51.1 |
| CC1=C(C(=O)OC(C)C)C(c2cccc([N+](=O)[O-])c2)C(C(=O)OC2CN(C(c3ccccc3)c3ccccc3)C2)=C(N)N1 (stereo unspecified) [Azelnidipine] + CN(C)C/C=C/C(=O)Nc1cc2c(Nc3ccc(F)c(Cl)c3)ncnc2cc1O[C@H]1CCOC1 [Afatinib] | 56.7 | 52.3 | 43 |
| CO[C@H]1C[C@@H]2CC[C@@H](C)[C@@](O)(O2)C(=O)C(=O)N2CCCC[C@H]2C(=O)O[C@H]([C@H](C)C[C@@H]2CC[C@@H](OC(=O)C(C)(CO)CO)[C@H](OC)C2)CC(=O)[C@H](C)/C=C(\C)[C@@H](O)[C@@H](OC)C(=O)[C@H](C)C[C@H](C)/C=C/C=C/C=C/1C [Temsirolimus] + CN(C)C/C=C/C(=O)Nc1cc2c(Nc3ccc(F)c(Cl)c3)ncnc2cc1O[C@H]1CCOC1 [Afatinib] | 45.9 | 40.4 | 44 |
| O=C(NN=Cc1ccc([N+](=O)[O-])o1)c1ccc(O)cc1 [Nifuroxazide] + CN(C)C/C=C/C(=O)Nc1cc2c(Nc3ccc(F)c(Cl)c3)ncnc2cc1O[C@H]1CCOC1 [Afatinib] | 50.8 | 79.4 | 48.8 |
| Cl.O.O=C1Cc2cc(CCN3CCN(c4nsc5ccccc45)CC3)c(Cl)cc2N1 [Ziprasidone hydrochloride monohydrate] + CN(C)C/C=C/C(=O)Nc1cc2c(Nc3ccc(F)c(Cl)c3)ncnc2cc1O[C@H]1CCOC1 [Afatinib] | 46.7 |  | 45.2 |
| C=C1C(=CC=C2CCCC3(C)C2CCC3C(C)CCCC(C)(C)O)CC(O)CC1O (stereo unspecified) [Calcitriol] + CN(C)C/C=C/C(=O)Nc1cc2c(Nc3ccc(F)c(Cl)c3)ncnc2cc1O[C@H]1CCOC1 [Afatinib] | 42.1 | 43.3 | 31.2 |
| CCCCCCCCOc1ccccc1C(=O)Nc1ccc(C(=O)OCC[N+](C)(CC)CC)cc1.[Br-] [Otilonium Bromide] + CN(C)C/C=C/C(=O)Nc1cc2c(Nc3ccc(F)c(Cl)c3)ncnc2cc1O[C@H]1CCOC1 [Afatinib] | 52.9 | 78.6 | 53.9 |
